From PubChem BioAssay AID1347074 (Center for Chemical Genomics, University of Michigan, 2019)
Screen size: about 47,000 compounds; about 2,800 (6%) were called active. Cut-off read from the data, not from the text of the source: active = z-score above about 3 (passing the limit was not always enough); inactive = the rest. Only a selection was taken, and actives are over-represented in it overall.

The compounds below were run against Endoribonuclease Dicer (Homo sapiens) (UniProt Q9UPY3) (assay: inhibitors of Dicer pre-microRNA processing, primary screen, biochemical, cat-ELCCA, chemiluminescence (AID 1347074;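 note: plate controls were vehicle for no effect and no enzyme for full effect; higher signal means more uncleaved substrate so more Dicer inhibition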)). Settings: cat-ELCCA pre-miR-21 Dicer processing, at 25 µM, hits give high values.
Chain of Endoribonuclease Dicer (Homo sapiens) (Q9UPY3 whole entry, looked up): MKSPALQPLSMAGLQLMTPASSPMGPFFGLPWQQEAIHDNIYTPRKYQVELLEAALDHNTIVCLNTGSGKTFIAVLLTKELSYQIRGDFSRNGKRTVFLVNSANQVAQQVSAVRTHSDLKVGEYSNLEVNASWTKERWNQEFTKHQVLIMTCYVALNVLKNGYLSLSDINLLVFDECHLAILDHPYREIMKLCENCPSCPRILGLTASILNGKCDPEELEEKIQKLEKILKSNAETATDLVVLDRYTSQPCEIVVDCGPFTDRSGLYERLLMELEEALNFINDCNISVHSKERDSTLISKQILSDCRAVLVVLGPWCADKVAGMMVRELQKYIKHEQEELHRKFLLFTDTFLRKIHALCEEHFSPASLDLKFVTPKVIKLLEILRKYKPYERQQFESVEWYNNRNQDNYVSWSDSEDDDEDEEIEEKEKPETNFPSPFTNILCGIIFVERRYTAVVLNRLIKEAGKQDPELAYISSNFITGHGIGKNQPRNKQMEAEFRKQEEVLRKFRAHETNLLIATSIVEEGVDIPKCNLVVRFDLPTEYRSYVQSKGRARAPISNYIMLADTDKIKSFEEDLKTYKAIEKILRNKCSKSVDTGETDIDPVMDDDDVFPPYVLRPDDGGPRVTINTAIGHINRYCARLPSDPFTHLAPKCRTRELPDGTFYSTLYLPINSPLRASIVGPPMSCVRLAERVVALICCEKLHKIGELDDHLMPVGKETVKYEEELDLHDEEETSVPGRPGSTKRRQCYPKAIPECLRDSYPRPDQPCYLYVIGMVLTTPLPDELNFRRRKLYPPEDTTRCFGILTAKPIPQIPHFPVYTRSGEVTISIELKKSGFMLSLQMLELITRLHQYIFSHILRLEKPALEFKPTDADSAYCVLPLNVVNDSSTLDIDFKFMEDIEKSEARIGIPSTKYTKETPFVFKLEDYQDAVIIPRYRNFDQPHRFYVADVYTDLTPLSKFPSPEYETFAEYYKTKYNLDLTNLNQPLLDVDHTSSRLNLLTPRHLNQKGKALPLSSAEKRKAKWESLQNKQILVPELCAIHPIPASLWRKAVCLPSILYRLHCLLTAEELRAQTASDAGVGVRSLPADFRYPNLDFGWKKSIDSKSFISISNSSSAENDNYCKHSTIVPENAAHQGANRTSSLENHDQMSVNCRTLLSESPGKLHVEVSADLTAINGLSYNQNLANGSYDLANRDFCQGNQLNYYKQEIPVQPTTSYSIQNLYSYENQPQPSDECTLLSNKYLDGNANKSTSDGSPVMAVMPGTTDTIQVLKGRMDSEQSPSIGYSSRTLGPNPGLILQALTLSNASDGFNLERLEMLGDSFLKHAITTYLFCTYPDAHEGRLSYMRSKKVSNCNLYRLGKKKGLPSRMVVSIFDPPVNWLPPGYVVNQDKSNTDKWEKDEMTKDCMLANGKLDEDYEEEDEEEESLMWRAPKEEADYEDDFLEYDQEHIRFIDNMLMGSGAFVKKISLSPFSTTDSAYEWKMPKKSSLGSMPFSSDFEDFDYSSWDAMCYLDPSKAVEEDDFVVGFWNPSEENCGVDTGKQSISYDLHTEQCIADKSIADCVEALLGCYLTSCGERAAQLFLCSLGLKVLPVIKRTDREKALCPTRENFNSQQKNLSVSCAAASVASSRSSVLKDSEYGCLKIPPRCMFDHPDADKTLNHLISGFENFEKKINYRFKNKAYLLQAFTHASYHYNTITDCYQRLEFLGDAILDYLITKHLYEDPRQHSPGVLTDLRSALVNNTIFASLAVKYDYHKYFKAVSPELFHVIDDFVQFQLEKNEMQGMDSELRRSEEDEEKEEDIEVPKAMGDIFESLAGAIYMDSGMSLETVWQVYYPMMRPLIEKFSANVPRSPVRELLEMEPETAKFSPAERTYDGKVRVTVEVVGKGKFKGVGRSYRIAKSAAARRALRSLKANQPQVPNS
For `O=C(Nc1ccccc1)O/N=C1\CCSC1`, the z-score was 0.99 (inactive).
`Cn1c(=O)c(C#N)c(O)c2ccccc21` was tested, and the z-score was 0.83 (inactive).
With `c1ccc(CN2CCN(Cc3cn[nH]c3-c3ccccc3)CC2)cc1` the z-score was -2.57 (inactive).
For `Cc1noc(C)c1S(=O)(=O)N(C)C1CCCCC1`, the z-score was 0.73 (inactive).
For `CC(=O)c1ccc(OCc2ccc(Cl)c(Cl)c2)c(C)c1O`, the z-score was -0.27 (inactive).
In the case of `CN(C)C(=O)Sc1nnc(C2CC2)n1-c1ccc(Cl)cc1`, the z-score is reported as 15.9 (inactive).
In the case of `O=C(Nc1cc(Cl)cc(Cl)c1)Nc1cnccc1C(F)(F)F`, the z-score is reported as 0.4 (inactive).
For `Cc1cc(C)c(S(=O)(=O)N2CCc3ccccc3C2)c(C)c1`, the z-score was 0.07 (inactive).
In the case of `CN(C)c1ccc(NC(=O)C(=O)NCCO)cc1`, the z-score is reported as 3.85 (active).
For `O=C(NCc1cccnc1)c1cnc2ccccc2n1`, the z-score was 0.67 (inactive).
In the case of `Cc1[nH]nc(NCc2ccccc2)c1[N+](=O)[O-]`, the z-score is reported as -1.14 (inactive).
`Cc1ccc(C2CC(c3cccc(C)c3)n3nc(N)nc3N2)cc1` (stereo not drawn) was tested, and the z-score was 0.14 (inactive).
`O=c1c2c(-c3ccc(Cl)cc3)csc2nc2c3ccccc3c(N3CCN(CCO)CC3)nn12` was tested, and the z-score was -0.37 (inactive).
With `c1ccc2c(-c3csc(-c4ccc5c(c4)OCCO5)n3)csc2c1` the z-score was -0.77 (inactive).
`COc1ccc(-c2c(C)nn3c2N=C(c2ccccc2)CC3c2ccco2)cc1` (stereo not drawn) was tested, and the z-score was -0.12 (inactive).
For `CCOC(=O)C1=C(C)NC2=C(C(=O)c3ccccc32)C1c1cc(Br)c(OC)c(OC)c1` (stereo not drawn), the z-score was 1.14 (inactive).
In the case of `COc1ccc(CCNCC(O)Cn2ccc3ccccc32)cc1OC` (stereo not drawn), the z-score is reported as -0.31 (inactive).
`CCc1[nH]nc2c1C(c1ccc(OC)c(OC)c1)C(C#N)=C(N)O2` (stereo not drawn) was tested, and the z-score was -3.59 (inactive).
`COc1csc2nc(C)cc(C)c12` was tested, and the z-score was 2.93 (inactive).
With `Cc1cccn2cc(-c3cccc(S(=O)(=O)N4CCCCC4)c3)nc12` the z-score was 0.61 (inactive).
With `Cn1c(C(=O)O)ccc1S(=O)(=O)N(Cc1ccccc1)Cc1ccccc1` the z-score was -0.36 (inactive).
`O=C1CC(c2nc3ccccc3n2Cc2ccc(F)cc2)CN1c1ccccc1` (stereo not drawn) was tested, and the z-score was 5.55 (active).
`C=CCn1c(SCc2nnc(SCC(=O)c3ccc(Cl)cc3)o2)nnc1-c1ccccc1` was tested, and the z-score was 1.72 (inactive).
With `COc1cccc(N2C(=O)C3ON(c4ccccc4)C(c4ccco4)C3C2=O)c1` (stereo not drawn) the z-score was 1.03 (inactive).
`O=S(=O)(c1cc(Cl)ccc1Cl)N1c2ccccc2OC1c1ccc(Cl)c(Cl)c1` (stereo not drawn) was tested, and the z-score was -0.36 (inactive).
For `Cc1cc(N2C(=O)CC(C)(C)CC2=O)n(C)n1`, the z-score was -0.86 (inactive).
With `O=c1[nH]c(SCc2ccccc2)nnc1-c1ccccc1` the z-score was 0.5 (inactive).
In the case of `Cc1ccc(-c2ccc3c4ccccc4c(C(=O)C(F)(F)F)c-3o2)cc1`, the z-score is reported as -0.14 (inactive).
In the case of `O=C(NC(=O)c1c(F)cccc1F)Nc1ccc(Br)cc1F`, the z-score is reported as 0.21 (inactive).
`CCN1C(=O)C2(/C(=C(/O)c3ccc(C)c(F)c3)C(=O)C(=O)N2CCCOC)c2ccccc21` (stereo not drawn) was tested, and the z-score was -0.56 (inactive).
For `CCOc1ccccc1C1C2=C(CCCC2=O)Nc2nnnn21` (stereo not drawn), the z-score was 2.2 (inactive).
For `COC(=O)c1ccccc1N(C)C(=O)c1cc(OC)c(OC)c(OC)c1`, the z-score was -0.98 (inactive).
For `CC1([N+](=O)[O-])COC(c2ccccc2)OC1` (stereo not drawn), the z-score was 1.75 (inactive).
In the case of `CCOc1ccccc1C1Nc2c(C)cccc2-c2cc(C)nn21` (stereo not drawn), the z-score is reported as 4.42 (active).
For `Cc1[nH]c2ccccc2c1C1(O)C(=O)Nc2ccccc21` (stereo not drawn), the z-score was 0.91 (inactive).
With `Cc1ccc(S(=O)(=O)Nc2cccc(CCc3ccccn3)c2)cc1` the z-score was -0.8 (inactive).
For `N#Cc1cn(Cc2ccccc2Cl)c(=O)[nH]c1=O`, the z-score was 0.24 (inactive).
In the case of `O=C1Nc2ccccc2C12NNC(=S)NN2`, the z-score is reported as 8.53 (active).
In the case of `Cc1cc(Br)c(NC(=O)c2ccc(Cl)cc2)c(Br)c1`, the z-score is reported as 4.71 (active).
`CC(C)N1CCC(=O)N(c2ccccc2Cl)C1=O` was tested, and the z-score was 5.02 (active).
In the case of `Cc1ccc(S(=O)(=O)Nc2ccc3ncccc3c2)cc1`, the z-score is reported as 0.32 (inactive).
In the case of `Cc1c(Cc2c(F)cccc2Cl)c(=O)oc2cc(OC(=O)c3ccccc3Cl)ccc12`, the z-score is reported as -0.2 (inactive).
`Cc1nc2cc(CO)ccc2n1-c1ccccc1` was tested, and the z-score was -1.15 (inactive).
In the case of `CC(C)(C)c1cc2nc(-c3ccc4c(c3)CCC4)cc(C(F)(F)F)n2n1`, the z-score is reported as -1.01 (inactive).
For `O=C(CC1(O)C(=O)N(CCc2ccccc2)c2ccccc21)c1cccc(-n2cccc2)c1` (stereo not drawn), the z-score was -0.51 (inactive).
`O=[N+]([O-])c1ccc(Sc2ccc(Cl)cc2)nc1` was tested, and the z-score was -0.03 (inactive).
In the case of `CN(C)C(=O)Nc1ccc(C(C)(C)C)cc1`, the z-score is reported as 0.46 (inactive).
`Cc1nn(-c2ccc(N3CCOCC3)nn2)c(=O)c2ccccc12` was tested, and the z-score was -0.81 (inactive).
For `COC(=O)C(C)N(C#N)c1nc(N(C)C)nc(N(C)C)n1` (stereo not drawn), the z-score was 5.93 (active).
For `COc1ccc(Cc2nc(-c3ccc(OC)cc3)no2)cc1`, the z-score was 0.51 (inactive).
In the case of `CCCCCc1c(C)nc(N2CCN(Cc3ccc4c(c3)OCO4)CC2)[nH]c1=O`, the z-score is reported as 3.11 (active).
With `O=[N+]([O-])c1cccc(C2CC(c3ccccc3)=Nc3ccccc3S2)c1` (stereo not drawn) the z-score was -1.81 (inactive).
With `COc1cc(C2C3=C(CC(C)(C)CC3=O)Nc3ncnn32)ccc1OC(C)C` (stereo not drawn) the z-score was 3.67 (active).
`Cc1nc2cc(NCc3ccccn3)ccc2n1C` was tested, and the z-score was 3.02 (active).
With `CCOCc1ccc2oc(C(=O)OCCN(CC)CC)cc2c1` the z-score was 0.17 (inactive).
`COc1ccc(C2CC(=O)c3cn4nc(C)nc4nc3C2)cc1OC` (stereo not drawn) was tested, and the z-score was -0.07 (inactive).
`Nc1c(C(=O)c2ccc(Cl)cc2)sc2nc(-c3cccs3)cc(C(F)(F)F)c12` was tested, and the z-score was 4.28 (active).
`CCn1c(C(O)c2ccc(C(C)C)cc2)nc2ccccc21` (stereo not drawn) was tested, and the z-score was 1.03 (inactive).
`O=C(O/N=C(/Cc1ccccc1)C(F)(F)F)c1ccc(Cl)cc1` was tested, and the z-score was -0.11 (inactive).
For `NC(=O)c1c(NC(=O)c2sc3cc(Cl)ccc3c2Cl)sc2c1CCC2`, the z-score was 0.57 (inactive).
`CNC(=O)CSc1nc2ccccc2[nH]1` was tested, and the z-score was 1.43 (inactive).
With `COc1ccc(Nc2ncnc3sc(-c4ccccc4)cc23)c(OC)c1` the z-score was 8.39 (active).
In the case of `CCS(=O)(=O)n1nc(-c2ccccc2)nc1SCc1ccccc1`, the z-score is reported as 3.99 (active).
